Assay results as given in PubChem BioAssay (EPA / NIEHS).
Activity calls are given as the source filed them. How the source made its calls: active means hit-call score of the fitted dose curve at least 0.9, where 1 is the maximum; inactive means score below 0.9.

Experiment: CCTE_Shafer_MEA_acute_per_network_burst_spike_number_mean: CCTE's Neural Acute Assay for Average Number of Spikes in a Network Burst, Shafer Lab (AID 2284019)
Protocol: CCTE_Shafer_MEA_acute assay is conducted using Axion Biosystems 48 well microelectrode array (MEA) plates and Maestro recording system. Each well of the MEA plate contains a grid of 16 microelectrodes embedded in the culture surface. Electrically active cells, such as neurons, can be cultured over the electrodes, and electrical activity in these cells can be recorded extracellularly. The spontaneous firing of neurons is captured from each electrode on a microsecond timescale providing both temporally and spatially precise data. […] The CCTE_Shafer_MEA_acute assay uses primary cultures of rat cortical neurons. As these cultures mature over time, neural networks develop functional activity and form cohesive networks in which electrical activity can be highly coordinated. Baseline 40-minute recordings are made on days post-plating 13 or 15, followed by a secondary 40-minute recording after chemical exposure.CCTE_Shafer_MEA_acute_per_network_burst_spike_number_mean is a component of the CCTE_Shafer_MEA_acute assay. It measures the average number of spikes (action potential firings) in a network burst (temporally-clustered group of spikes across multiple electrodes) as the total number of spikes in a network burst divided by the number of network bursts during a recording in a microelectrode array (MEA) using Axion Biosystems Maestro 768 channel amplifier with the AxIS adaptive spike detector. The recordings before and after chemical treatment are used to calculate a percent change in the mean number of spikes in a network burst in each well.Data from the assay component CCTE_Shafer_MEA_acute_per_network_burst_spike_number_mean was analyzed into 1 assay endpoint. This assay endpoint, CCTE_Shafer_MEA_acute_per_network_burst_spike_number_mean, was analyzed in the negative analysis fitting direction relative to DMSO as the negative control and baseline of activity. Using a type of functional reporter, gain or loss-of-signal activity can be used to understand electrical activity.
Spontaneous activity in the cortical cultures was recorded using an Axion Biosystems Maestro 768 channel amplifier and Axion Integrated Studios (AxIS) v1.8 (or later) software. The amplifier recorded from all channels simultaneously (gain = 1200 x; sampling rate = 12.5 kHz/channel): raw signals were filtered with a Butterworth band-pass filter (300-5000 Hz), which filters out slower local field potentials leaving only fast potentials, i.e., "spikes", arising from extracellular currents associated with action potentials (Pine 2006; Wheeler and Nam 2011). On-line spike detection of filtered signals was conducted with the AxIS adaptive spike detector, using a threshold of 8x the root mean squared (rms) noise on each channel. Any electrodes with rms noise levels greater than 5 uV were grounded (e.g., no data were recorded). Once grounded, an electrode was grounded for the duration of the experiment. All recordings were conducted at 37 C. Wells were deemed usable if on the day of the exposure >/= 10 electrodes were active (defined as >/= 5 spikes/min). On DIV 13 or 15, a minimum of three wells from one cortical culture preparation were treated with each compound (0.03-40 uM). Prior to recording baseline activity, each mwMEA plate was placed in the Maestro at 37 C and allowed to sit for 20 min while firing rates stabilized. Baseline activity (40 min) was recorded before the addition of each compound. An additional 40 min of spontaneous activity was recorded in the presence of each compound. Changes in network parameters relative to baseline were assessed following compound treatment.

SMILES	outcome	AC50
O=C(c1ccc(O)cc1O)c1ccc(O)cc1O	inactive	–
CCCCC(CC)CN1C(=O)C2C3C=CC(C3)C2C1=O (centres undefined)	–	4.1 µM (active)
CC1(C)C(C=C(Cl)Cl)C1C(=O)OCc1cccc(Oc2ccccc2)c1 (centres undefined)	inactive	–
CC(C)(c1ccc(O)cc1)c1ccc(O)cc1	inactive	–
OB(O)O	inactive	–
O=C(O)c1ccccc1	inactive	–
Oc1ccc(C(c2ccc(O)cc2)C(Cl)(Cl)Cl)cc1	–	3.02 µM (active)
N#CSCSc1nc2ccccc2s1	–	11.6 µM (active)
O=C(c1ccccc1)C1CCCCC1	inactive	–
O=C(Nc1ccc([N+](=O)[O-])cc1Cl)c1cc(Cl)ccc1O	–	0.179 µM (active)
CCCN(CCC)c1c([N+](=O)[O-])cc(C(F)(F)F)c(N)c1[N+](=O)[O-]	inactive	–
CC(C)(C)[C@@H](O)[C@@H](Cc1ccc(Cl)cc1)n1cncn1	inactive	–
C#CCOC(=O)[C@@H](C)Oc1ccc(Oc2ncc(Cl)cc2F)cc1	inactive	–
Cc1nn(C)c(Oc2ccccc2)c1C=NOCc1ccc(C(=O)OC(C)(C)C)cc1	–	0.39 µM (active)
CCNc1nc(N)nc(Cl)n1	inactive	–
CC(C)CCCCCCc1ccc(O)cc1	inactive	–
C=CCOC(Cn1ccnc1)c1ccc(Cl)cc1Cl (centres undefined)	inactive	–
COC(=O)c1ccccc1C(=O)O	inactive	–
CSC(=O)c1cccc2nnsc12	inactive	–
